Experimental data as given in publication PMC5540273 (PLoS ONE, 2017).

test system: JAK1(JH2domain-pseudokinase); conditions: concentration: 1 μM,replicates: in singlicate; n = 1
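Also: KINOMEscan kinase panel screen.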

SMILES | %Inh [%]
Cn1ccc2ncnc(Oc3ccc(NC(=O)Nc4cnn(C(C)(C)C)c4)c(Cl)c3)c21 | 0
COc1cc2ncn(-c3cc(OCC4CCCCC4)c(C(N)=O)s3)c2cc1OC [GSK204559] | 0
COc1cccc(CNC(=O)NC2CCN(c3ccnc(Nc4cc(OC)c(OC)c(OC)c4)n3)C2)c1 (stereo not shown) [GSK1379765] | 11
Cn1ccc2ncnc(Oc3ccc(NC(=O)Nc4cccc(C(F)(F)F)c4)c(F)c3)c21 | 7
CNC(=O)c1ccccc1Nc1nc(Nc2cccc(CS(C)(=O)=O)c2)ncc1C.O=CO [GSK1520489] | 97.8
C[C@@H](Oc1cc(-n2cnc3cc(-c4cnn(C)c4)ccc32)sc1C(N)=O)c1ccccc1Cl [GSK580432] | 0
COc1cc(Nc2nccc(N3CCC(NC(=O)c4cccc(C#N)c4)C3)n2)cc(OC)c1OC (stereo not shown) [GSK1379751] | 2
Cc1ccn2nc(-c3ccc(F)cc3)c(-c3ccncc3)c2c1.Cl [GW457859] | 75
CN1CCN(CCNc2nc3cc(Oc4ccc(NC(=O)Nc5cc(C(F)(F)F)ccc5F)cc4)ccc3[nH]2)CC1.Cl.Cl [GW768504] | 15
NC(=O)c1ccc(-c2cc3ncnc(SCC(=O)O)c3s2)cc1 | 50
CC(=O)c1c(-c2ccncc2)[nH]c(-c2ccncc2)c1C [GW493036] | 0
O=C(Nc1cccc(C(F)(F)F)c1)c1cccc(Oc2ccc3nccn3n2)c1 | 10
CC(=O)Nc1nc2cnc(Nc3cc(NC(=O)c4cccc(CC(C)(C)C#N)c4)ccc3C)nc2s1 | 25
COc1ccc(Nc2nccc(N3CCC(NC(=O)c4cccc(C#N)c4)C3)n2)cc1 (stereo not shown) [GSK1379730] | 0
Cl.c1ccc(Oc2ccc(Nc3ccnc4cc(-c5ccc(CN6CCNCC6)o5)ccc34)cc2)nc1 [GW567142] | 17
O=C(Nc1ccc(Oc2ccc3nc(NC(=O)C4CC4)cn3n2)c(F)c1)c1cccn(-c2ccccc2)c1=O | 0
Cl.Cl.NC[C@H](CC1CCCCC1)NC(=O)c1ccc(-c2ccnc3[nH]ccc23)s1 [GSK1581428] | 0
COC(=O)Nc1nc2cc(Oc3ccc(NC(=O)Nc4cc(C(F)(F)F)ccc4Cl)cc3)ccc2[nH]1.Cl [GW697465] | 0
CC(C(=O)NC1CCN(c2ccnc(Nc3ccc(F)cc3)n2)C1)c1ccc(Cl)cc1 (stereo not shown) [GSK1379713] | 0

SMILES | %Inh [%]
O=C(NCC1CC1)c1ccc(-c2cc(C(=O)NC3CC3)ccc2F)cc1 [GW810445] | 0
CCN1CCN(CCCC(=O)Nc2n[nH]c3nc(-c4ccc(O)cc4)c(Br)cc23)CC1 [SB-731579] | 0
Cc1nnc(-c2ccc3occ(-c4ccc(S(C)=O)cc4)c3n2)o1 (stereo not shown) | 0
CC(C)S(=O)(=O)N1CCN(Cc2ccc3c(c2)nc(NC(=O)c2ccsc2)n3C[C@H](O)c2ccccc2)CC1 [GW635815] | 0
Cn1ccc2ncnc(Oc3ccc(NC(=O)Nc4cccc(C(F)(F)F)c4)c(Cl)c3)c21 | 45
Cn1ccc2ncnc(Oc3ccc(NC(=O)Nc4ccnc(C(F)(F)F)c4)c(Cl)c3)c21 | 1
Cc1cccc2c(-c3ccncc3)c(-c3ccc(F)cc3)nn12.Cl [GW461487] | 19
Cc1ccc2c(-c3ccnc(Nc4ccc(C(F)(F)F)cc4)n3)cnn2n1 [GW819776] | 57
Cc1n[nH]c2cc(Nc3ccnc(Nc4cccc(CN5CCOCC5)c4)n3)ccc12 [GW682569] | 98.8
CCn1c(-c2nonc2N)nc2cncc(Br)c21 [SB-738004] | 0
CN1CCN(CCCNc2nccc(-c3c(-c4ccc(F)cc4)nn4cc(C(N)=O)ccc34)n2)CC1 [GW622475] | 0
Nc1nccc(-c2ccc3c(N)n[nH]c3c2)n1 [GSK1034945] | 29
Cc1ccc(C(=O)Nc2ccc(Oc3ccc4nc(NC(=O)C5CC5)cn4c3)c(F)c2)c(=O)n1-c1ccccc1 | 0
Cn1ccc2ncnc(Oc3ccc(NC(=O)Nc4cncc(C(F)(F)F)c4)c(Cl)c3)c21 | 0
NC(=O)Nc1sc(-c2ccc(F)cc2)cc1C(N)=O [GW789449] | 100
Cn1ccc2ncnc(Oc3ccc(NC(=O)Nc4cc(C(C)(C)C)on4)c(Cl)c3)c21 | 0
COC(=O)c1cccc(NC(=O)NC2CCN(c3ccnc(Nc4cc(OC)c(OC)c(OC)c4)n3)C2)c1 (stereo not shown) [GSK1379767] | 13
O=C(Nc1ccccc1)c1cccc(Oc2ccc3nccn3n2)c1 | 10
